Where “and” joins values, the source holds several entries; their conditions need not be identical. Equal entries are not always repeated. Records with an inconclusive call do not appear. Where a structure was tested more than once in an assay, its records may differ in their call. Calls of active or inactive are those of the source. Unless noted, the call rests on the fitted dose curve; in most records, active means well fitted curve in the direction sought with a large enough effect in the repeat runs; inconclusive means weak or mixed curves; inactive means no such curve, though single readings can be large; an effect the other way counts as inactive or inconclusive.
Experiments:
[1] = biological target: Thyrotropin-releasing hormone receptor (Homo sapiens) (UniProt P34981); test: qHTS assay to identify small molecule agonists of the thyrotropin-releasing hormone receptor (TRHR) signaling pathway (AID 1346891; calls by dose curve;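 further: HEK293 cells expressing TRHR with calcium dye readout; series mostly up to about 58 µM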)
Sequence of Thyrotropin-releasing hormone receptor (Homo sapiens) (P34981 whole entry, looked up): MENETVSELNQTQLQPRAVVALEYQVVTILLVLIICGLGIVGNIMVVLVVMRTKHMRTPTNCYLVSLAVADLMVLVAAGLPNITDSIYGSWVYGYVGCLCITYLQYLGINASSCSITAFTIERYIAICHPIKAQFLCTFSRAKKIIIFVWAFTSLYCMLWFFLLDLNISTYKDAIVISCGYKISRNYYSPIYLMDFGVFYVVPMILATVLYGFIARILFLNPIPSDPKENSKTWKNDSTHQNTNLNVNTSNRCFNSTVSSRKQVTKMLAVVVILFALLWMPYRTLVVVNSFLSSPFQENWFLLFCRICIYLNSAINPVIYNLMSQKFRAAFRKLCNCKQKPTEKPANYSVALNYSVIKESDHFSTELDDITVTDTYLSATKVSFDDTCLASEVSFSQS
In short: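 Agonist-mode calcium mobilisation screen: TRHR-transfected HEK293 cells cultured overnight (18 h), dye-loaded for 2 h at 37 °C, exposed to compounds, and monitored by fluorescence for 3 min.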

[2] = Human pregnane X receptor (PXR) small molecule agonists, qHTS cell viability counter screen (AID 1346977); further: nearly all actives have a fitted effect of over 50% in size; further: potency means the concentration at half of the fitted maximal effect
In short: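 Measures live-cell protease fluorescence (CellTiter-Fluor) in PXR-Luc HepG2 cells treated 24hr with compounds at 37C. Cells had 5hr to attach before pin transfer of DMSO solutions.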

[3] = Caspase-3/7 induction in HepG2 cells by small molecules, qHTS assay (AID 1346978); further: nearly all actives have a fitted effect of over 15% in size
In short: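 Wild-type HepG2 cells (2,000/well) were settled 5 h at 37 C, 5% CO2, then exposed to compounds in DMSO for 17 h. Caspase-3/7 activity was read by luminescence 30 min after adding Caspase-Glo 3/7 reagent at room temperature.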

[4] = Caspase-3/7 induction in CHO-K1 cells by small molecules, qHTS cell viability counter screen (AID 1346979); further: nearly all actives have a fitted effect of over 35% in size; further: potency means the concentration at half of the fitted maximal effect
In short: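 In the same wells as the caspase read, viability of compound-treated wild-type CHO-K1 cells was assessed using CellTiter-Fluor, added after 16hr at 37C and measured by fluorescence following 1hr further incubation.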

[5] = Caspase-3/7 induction in CHO-K1 cells by small molecules, qHTS assay (AID 1346980); further: nearly all actives have a fitted effect of over 15% in size
In short: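 Wild-type cells were seeded at 1,500 per well and settled 5 hr at 37 C, 5% CO2, then exposed to DMSO-dissolved compounds for 17 hr. Caspase-Glo 3/7 reagent was added, and luminescence was read after 30min at room temperature.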

[6] = Caspase-3/7 induction in HepG2 cells by small molecules, qHTS cell viability counter screen (AID 1346981); further: nearly all actives have a fitted effect of over 30% in size; further: potency means the concentration at half of the fitted maximal effect
In short: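 In this quantitative HTS counter screen, compounds delivered in DMSO were left on unmodified HepG2 cells for 16 hr at 37 C. Viability was then determined fluorometrically with CellTiter-Fluor, in parallel with caspase-3/7 induction in the same wells.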

[7] = biological target: Nuclear receptor subfamily 1 group I member 2 (Homo sapiens) (UniProt O75469); test: Human pregnane X receptor (PXR) small molecule agonists, qHTS assay (AID 1346982); further: nearly all actives have a fitted effect of over 35% in size; further: potency means the concentration at half of the fitted maximal effect
Sequence of Nuclear receptor subfamily 1 group I member 2 (Homo sapiens) (O75469 whole entry, looked up): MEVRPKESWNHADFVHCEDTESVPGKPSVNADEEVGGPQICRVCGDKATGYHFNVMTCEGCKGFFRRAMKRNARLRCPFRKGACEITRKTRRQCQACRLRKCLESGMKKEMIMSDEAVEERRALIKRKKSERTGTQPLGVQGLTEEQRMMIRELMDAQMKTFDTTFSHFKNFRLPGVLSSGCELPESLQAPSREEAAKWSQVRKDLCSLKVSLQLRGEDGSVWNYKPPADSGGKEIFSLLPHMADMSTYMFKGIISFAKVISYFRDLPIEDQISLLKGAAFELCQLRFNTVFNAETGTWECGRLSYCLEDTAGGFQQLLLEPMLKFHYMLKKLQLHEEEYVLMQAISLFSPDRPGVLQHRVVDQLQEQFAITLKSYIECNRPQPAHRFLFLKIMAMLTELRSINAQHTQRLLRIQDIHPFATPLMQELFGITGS
In short: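 Reporter HepG2 cells expressing PXR-Luc are cultured in charcoal-stripped FBS (5%), treated with compounds for 24 hr at 37 C, and assayed by ONE-Glo luminescence after 30 min at room temperature.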

[8] = biological target: Nuclear receptor subfamily 1 group I member 2 (Rattus norvegicus) (UniProt Q9R1A7); test: Rat pregnane X receptor (rPXR) activation by small molecules, qHTS assay (AID 1346983); conditions: rPXR luciferase reporter cells, One-Glo luminescence, 24 h; stronger effect = higher value; further: nearly all actives have a fitted effect of over 20% in size
Sequence of Nuclear receptor subfamily 1 group I member 2 (Rattus norvegicus) (Q9R1A7 whole entry, looked up): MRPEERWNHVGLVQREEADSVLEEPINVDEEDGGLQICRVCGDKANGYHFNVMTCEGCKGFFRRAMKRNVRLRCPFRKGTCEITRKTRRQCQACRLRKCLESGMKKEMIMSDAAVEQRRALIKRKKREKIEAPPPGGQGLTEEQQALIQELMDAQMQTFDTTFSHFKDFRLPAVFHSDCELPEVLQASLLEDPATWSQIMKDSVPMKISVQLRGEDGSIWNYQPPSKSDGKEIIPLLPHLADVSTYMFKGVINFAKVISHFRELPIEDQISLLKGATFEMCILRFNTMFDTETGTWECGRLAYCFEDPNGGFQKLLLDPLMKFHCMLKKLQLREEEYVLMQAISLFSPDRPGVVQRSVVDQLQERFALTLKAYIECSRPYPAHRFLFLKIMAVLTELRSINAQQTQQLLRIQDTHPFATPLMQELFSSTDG
In short: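 Cell-based rPXR luciferase reporter assay, 2,000 cells per well, rested 5hr at 37 C before compound addition in DMSO, then 24 hr at 37 C. One-Glo reagent was added and luminescence read after 30 min at room temperature.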

[9] = biological target: Nuclear receptor subfamily 1 group I member 2 (Homo sapiens) (UniProt O75469); test: CYP3A4 induction through human pregnane X receptor (PXR) by small molecules, qHTS assay (AID 1346984); further: nearly all actives have a fitted effect of over 40% in size
In short: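 Induction measured in HepG2-based DPX-2 cells co-expressing human PXR and a CYP3A4 promoter-driven luciferase. After a 24-hour compound exposure, cells received CYP3A4 luciferin substrate at 3uM final for 3 hours, and light output was then recorded.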

[10] = biological target: Nuclear receptor subfamily 1 group I member 2 (Homo sapiens) (UniProt O75469); test: Human pregnane X receptor (PXR) activation by small molecules, qHTS assay (AID 1346985); further: nearly all actives have a fitted effect of over 40% in size
In short: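 DPX-2 cells (HepG2 co-transfected with a PXR response element and a CYP3A4-promoter luciferase construct) were seeded at 2,000 per well, rested 5 hr at 37C, then exposed to DMSO-dissolved compounds for 24 hr. Activation was read as luciferase luminescence.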

[11] = biological target: Cytochrome P450 2D6 (Homo sapiens) (UniProt P10635); test: Cytochrome P450 Family 2 Subfamily D Member 6 (CYP2D6) small molecule antagonists: luciferase reporter qHTS assay (AID 1671196); further: nearly all actives have a fitted effect of over 50% in size; further: potency means the concentration at half of the fitted maximal effect
Sequence of Cytochrome P450 2D6 (Homo sapiens) (P10635 whole entry, looked up): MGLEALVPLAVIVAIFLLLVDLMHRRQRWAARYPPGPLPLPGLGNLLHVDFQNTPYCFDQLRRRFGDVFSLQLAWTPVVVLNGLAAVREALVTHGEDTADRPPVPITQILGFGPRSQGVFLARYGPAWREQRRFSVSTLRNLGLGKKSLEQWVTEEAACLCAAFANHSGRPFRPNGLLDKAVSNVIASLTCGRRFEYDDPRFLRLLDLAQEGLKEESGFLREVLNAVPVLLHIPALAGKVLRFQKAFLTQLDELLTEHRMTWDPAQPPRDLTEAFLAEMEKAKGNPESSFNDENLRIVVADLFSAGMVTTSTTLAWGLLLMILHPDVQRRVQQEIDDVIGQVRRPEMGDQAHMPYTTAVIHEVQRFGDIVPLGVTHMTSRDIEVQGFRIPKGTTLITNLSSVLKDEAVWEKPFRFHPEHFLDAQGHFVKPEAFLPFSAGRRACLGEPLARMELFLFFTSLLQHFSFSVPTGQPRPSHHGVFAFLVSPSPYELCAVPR
In short: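 Test chemicals meet CYP2D6 plus proluciferin substrate (10 min, RT); NADPH regenerating solution then drives turnover for 1 h. Detection reagent halts the reaction; luminescence measured after 20 min.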

[12] = biological target: Cytochrome P450 2C9 (Homo sapiens) (UniProt P11712); test: Cytochrome P450 Family 2 Subfamily C Member 9 (CYP2C9) small molecule antagonists: luciferase reporter qHTS assay (AID 1671198); further: nearly all actives have a fitted effect of over 50% in size; further: potency means the concentration at half of the fitted maximal effect
Sequence of Cytochrome P450 2C9 (Homo sapiens) (P11712 whole entry, looked up): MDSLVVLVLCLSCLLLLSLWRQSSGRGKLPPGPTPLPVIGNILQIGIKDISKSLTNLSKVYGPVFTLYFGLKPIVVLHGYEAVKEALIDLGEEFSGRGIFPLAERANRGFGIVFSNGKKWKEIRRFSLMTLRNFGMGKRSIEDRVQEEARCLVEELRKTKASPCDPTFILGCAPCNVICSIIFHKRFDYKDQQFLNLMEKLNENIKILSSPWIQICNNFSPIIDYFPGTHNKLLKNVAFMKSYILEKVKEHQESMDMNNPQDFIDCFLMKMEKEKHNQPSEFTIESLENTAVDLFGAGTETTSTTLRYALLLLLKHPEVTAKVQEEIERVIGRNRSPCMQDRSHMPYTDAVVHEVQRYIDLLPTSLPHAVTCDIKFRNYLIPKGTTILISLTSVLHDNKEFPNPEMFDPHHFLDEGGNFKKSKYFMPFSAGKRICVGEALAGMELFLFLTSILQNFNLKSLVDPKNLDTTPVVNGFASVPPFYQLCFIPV
In short: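 CYP2C9 activity was measured with a P450-Glo proluciferin substrate. Enzyme–substrate mix was held with compound for 10 min at room temperature, then NADPH regeneration solution was added for 1 h at 37C. Luciferin product was read as luminescence.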

[13] = biological target: Cytochrome P450 1A2 (Homo sapiens) (UniProt P05177); test: Cytochrome P450 Family 1 Subfamily A Member 2 (CYP1A2) small molecule antagonists: luciferase reporter qHTS assay (AID 1671199); further: nearly all actives have a fitted effect of over 50% in size; further: potency means the concentration at half of the fitted maximal effect
Sequence of Cytochrome P450 1A2 (Homo sapiens) (P05177 whole entry, looked up): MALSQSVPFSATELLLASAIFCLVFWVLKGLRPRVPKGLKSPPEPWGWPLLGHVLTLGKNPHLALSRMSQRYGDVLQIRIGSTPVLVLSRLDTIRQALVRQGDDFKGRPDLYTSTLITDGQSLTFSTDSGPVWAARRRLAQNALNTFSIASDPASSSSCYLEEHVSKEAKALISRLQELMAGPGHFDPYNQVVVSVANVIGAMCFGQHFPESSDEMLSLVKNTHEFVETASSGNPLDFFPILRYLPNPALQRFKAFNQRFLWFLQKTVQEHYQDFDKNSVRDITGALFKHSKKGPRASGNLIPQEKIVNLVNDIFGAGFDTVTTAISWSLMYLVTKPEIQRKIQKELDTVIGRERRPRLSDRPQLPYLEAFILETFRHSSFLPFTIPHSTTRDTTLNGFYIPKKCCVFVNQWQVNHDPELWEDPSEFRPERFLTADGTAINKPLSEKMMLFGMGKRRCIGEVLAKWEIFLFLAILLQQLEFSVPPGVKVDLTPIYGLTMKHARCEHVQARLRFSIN
In short: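 Steps: enzyme-substrate mix dispensed; test compounds and furafylline control pinned in; 10 min room temperature; NADPH regeneration solution added, 1 h; reaction stopped with luciferin detection reagent; luminescence read after 20 min.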

[14] = biological target: Voltage-gated inwardly rectifying potassium channel KCNH2 (Homo sapiens) (UniProt Q12809); test: Human Ether-a-go-go-Related Gene (hERG) channel small molecule antagonists: fluorescence cell-based qHTS assay (AID 1671200)
Sequence of Voltage-gated inwardly rectifying potassium channel KCNH2 (Homo sapiens) (Q12809 whole entry, looked up): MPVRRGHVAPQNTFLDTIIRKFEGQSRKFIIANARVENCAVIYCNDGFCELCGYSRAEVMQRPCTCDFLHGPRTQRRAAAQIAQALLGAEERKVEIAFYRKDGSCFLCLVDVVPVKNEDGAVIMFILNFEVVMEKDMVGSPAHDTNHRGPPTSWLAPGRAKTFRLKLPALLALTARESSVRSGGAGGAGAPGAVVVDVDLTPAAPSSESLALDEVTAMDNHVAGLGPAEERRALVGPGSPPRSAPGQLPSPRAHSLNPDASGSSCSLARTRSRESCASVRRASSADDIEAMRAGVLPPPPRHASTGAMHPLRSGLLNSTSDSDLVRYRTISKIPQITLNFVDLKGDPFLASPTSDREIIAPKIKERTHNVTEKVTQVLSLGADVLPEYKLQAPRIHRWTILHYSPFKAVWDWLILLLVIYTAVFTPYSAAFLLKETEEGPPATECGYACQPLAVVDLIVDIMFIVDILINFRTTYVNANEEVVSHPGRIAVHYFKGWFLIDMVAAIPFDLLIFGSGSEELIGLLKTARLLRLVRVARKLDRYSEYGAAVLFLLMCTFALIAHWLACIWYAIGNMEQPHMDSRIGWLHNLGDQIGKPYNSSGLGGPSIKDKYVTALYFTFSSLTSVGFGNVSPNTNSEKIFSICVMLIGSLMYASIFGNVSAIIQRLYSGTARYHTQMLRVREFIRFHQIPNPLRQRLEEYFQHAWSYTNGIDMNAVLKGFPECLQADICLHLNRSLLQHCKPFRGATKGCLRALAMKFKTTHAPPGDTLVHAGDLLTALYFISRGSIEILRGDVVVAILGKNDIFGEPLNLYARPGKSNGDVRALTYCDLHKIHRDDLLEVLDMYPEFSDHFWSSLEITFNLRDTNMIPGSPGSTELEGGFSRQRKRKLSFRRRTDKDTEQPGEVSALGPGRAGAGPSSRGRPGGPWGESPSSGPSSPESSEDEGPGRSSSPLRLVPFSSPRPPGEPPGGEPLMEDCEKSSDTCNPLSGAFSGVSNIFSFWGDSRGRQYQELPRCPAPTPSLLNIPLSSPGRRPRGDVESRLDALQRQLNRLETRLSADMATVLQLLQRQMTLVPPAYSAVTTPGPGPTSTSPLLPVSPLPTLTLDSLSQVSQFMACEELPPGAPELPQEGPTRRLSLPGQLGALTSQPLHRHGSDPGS
In short: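 Quantitative HTS in hERG-U2OS cells: thallium entry through the channel reports activity, read as continuous 480/540 nm fluorescence over 2 min after stimulus addition.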

[15] = biological target: Cytochrome P450 3A4 (Homo sapiens) (UniProt P08684); test: Cytochrome P450 Family 3 Subfamily A Member 4 (CYP3A4) small molecule antagonists: luciferase reporter qHTS assay (AID 1671201)
Sequence of Cytochrome P450 3A4 (Homo sapiens) (P08684 whole entry, looked up): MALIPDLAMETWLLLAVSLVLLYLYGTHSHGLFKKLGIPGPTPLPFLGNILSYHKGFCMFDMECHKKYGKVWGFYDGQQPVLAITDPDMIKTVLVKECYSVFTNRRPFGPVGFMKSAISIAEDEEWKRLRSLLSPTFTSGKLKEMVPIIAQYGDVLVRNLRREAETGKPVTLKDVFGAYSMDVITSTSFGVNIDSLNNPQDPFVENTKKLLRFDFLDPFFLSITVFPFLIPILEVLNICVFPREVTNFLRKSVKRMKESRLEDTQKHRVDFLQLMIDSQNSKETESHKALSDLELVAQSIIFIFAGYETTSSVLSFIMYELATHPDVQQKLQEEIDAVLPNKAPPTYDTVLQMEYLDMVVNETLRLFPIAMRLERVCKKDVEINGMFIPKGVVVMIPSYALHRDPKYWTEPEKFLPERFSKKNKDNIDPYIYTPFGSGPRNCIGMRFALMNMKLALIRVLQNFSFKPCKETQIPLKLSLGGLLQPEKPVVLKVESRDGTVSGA
In short: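 Inhibition of CYP3A4 is measured as loss of light: the enzyme converts a proluciferin substrate to luciferin, detected luminescently. Reaction ran 1 h at room temperature with NADPH regeneration after a 10 min compound preincubation.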

[16] = biological target: Cytochrome P450 2C19 (Homo sapiens) (UniProt P33261); test: Cytochrome P450 Family 2 Subfamily C Member 19 (CYP2C19) small molecule antagonists: luciferase reporter qHTS assay (AID 1671197); further: nearly all actives have a fitted effect of over 65% in size; further: potency means the concentration at half of the fitted maximal effect
Sequence of Cytochrome P450 2C19 (Homo sapiens) (P33261 whole entry, looked up): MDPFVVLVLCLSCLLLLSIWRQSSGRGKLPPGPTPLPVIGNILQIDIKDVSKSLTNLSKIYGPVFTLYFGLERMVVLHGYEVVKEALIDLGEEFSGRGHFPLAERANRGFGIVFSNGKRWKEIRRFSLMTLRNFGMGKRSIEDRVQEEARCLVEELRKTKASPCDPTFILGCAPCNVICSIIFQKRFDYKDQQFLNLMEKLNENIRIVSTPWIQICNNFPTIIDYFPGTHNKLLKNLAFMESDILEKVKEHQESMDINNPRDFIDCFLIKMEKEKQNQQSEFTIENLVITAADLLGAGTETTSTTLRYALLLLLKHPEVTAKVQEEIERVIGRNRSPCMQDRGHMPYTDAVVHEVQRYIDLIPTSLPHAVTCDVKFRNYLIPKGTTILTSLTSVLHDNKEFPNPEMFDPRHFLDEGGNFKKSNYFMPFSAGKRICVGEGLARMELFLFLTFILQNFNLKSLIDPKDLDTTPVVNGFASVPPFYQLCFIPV
In short: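 First, compounds are pinned into enzyme-substrate mix and held 10 min at room temperature. Second, NADPH regeneration solution is added and plates incubate 1 h at 37C. Third, detection reagent is added and luminescence read after 20 min.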
On the % scale 0 is the no-effect control and ±100 the full control effect.

O=C(O)CCCCC(=O)O
inactive: outcome [1] | Potency [2] | Potency [3] | Potency [4] | outcome [5] | Potency [6] | Potency [7] | max activation [8] -1.24% | outcome [9] | Potency [10] | Potency [11] | Potency [12] | Potency [13] | outcome [14] | Potency [15]

Cc1cc(=O)n(-c2ccccc2)n1C
inactive: outcome [1] | Potency [2] | Potency [3] | Potency [4] | outcome [5] | Potency [6] | Potency [7] | Potency [11] | Potency [16] | Potency [13] | outcome [14] | Potency [15]

CCCCC(CC)COC(=O)/C=C/c1ccc(OC)cc1 (configuration not stated)
inactive: outcome [1] | Potency [2] | Potency [3] | Potency [4] | outcome [5] | Potency [6] | Potency [7] | outcome [9] | Potency [10] | Potency [11] | outcome [14] | Potency [15]
active: Potency [16] 39.8 µM and 25.2 µM and 24.5 µM | Potency [12] 19.9 µM and 12.6 µM and 11 µM | Potency [13] 19.9 µM and 12.6 µM and 13.8 µM

O=C(O)c1[nH]n(-c2ccc(S(=O)(=O)O)cc2)c(=O)c1N=Nc1ccc(S(=O)(=O)O)cc1
inactive: outcome [1] | Potency [3] | outcome [5] | Potency [7] | Potency [11] | Potency [13] | outcome [14] | Potency [15]
active: Potency [2] 39.8 µM and 45.4 µM | Potency [4] 29.8 µM and 48.7 µM and 45.4 µM | Potency [6] 29.8 µM and 27.4 µM and 50.9 µM
inactive and 18.7 µM (active): Potency [12]

O=C1CN(/N=C/c2ccc([N+](=O)[O-])o2)C(=O)N1
inactive: outcome [1] | Potency [3] | outcome [5] | Potency [7] | max activation [8] -5.45% | outcome [9] | Potency [10] | Potency [11] | Potency [12] | Potency [13] | outcome [14] | Potency [15]
active: Potency [2] 27.2 µM and 68.6 µM and 26.6 µM | Potency [4] 60.9 µM and 68.6 µM and 33.5 µM | Potency [6] 48.4 µM and 61.1 µM and 29.8 µM
79.4 µM (active) and inactive: Potency [16]

NC(=O)c1ccccc1O
inactive: outcome [1] | Potency [2] | Potency [3] | Potency [4] | outcome [5] | Potency [6] | Potency [7] | max activation [8] -6.5% | outcome [9] | Potency [10] | Potency [11] | Potency [12] | Potency [13] | outcome [14] | Potency [15]

CCOc1ccc(NC(=O)CC(C)O)cc1 (configuration not stated)
32.1 µM (active) and inactive: Potency [11]
inactive: outcome [1] | Potency [2] | Potency [3] | Potency [4] | outcome [5] | Potency [6] | Potency [7] | max activation [8] 0.554% | outcome [9] | Potency [10] | Potency [12] | outcome [14] | Potency [15]

Cn1c(=O)c2[nH]cnc2n(C)c1=O
inactive: outcome [1] | Potency [2] | Potency [3] | Potency [4] | outcome [5] | Potency [6] | Potency [7] | Potency [11] | Potency [13] | Potency [15]

Cn1cc[nH]c1=S
inactive: Potency [2] | Potency [3] | Potency [4] | outcome [5] | Potency [6] | max activation [8] -0.0972% | Potency [10] | Potency [11] | outcome [14]
inactive and 71 µM (active): Potency [12]

CC(=O)NS(=O)(=O)c1ccc(N)cc1
inactive: outcome [1] | Potency [2] | Potency [3] | Potency [4] | outcome [5] | Potency [6] | Potency [7] | Potency [11] | Potency [13] | outcome [14] | Potency [15]

Cc1ccc(S(=O)(=O)NC(=O)NN2CCCCCC2)cc1
inactive: outcome [1] | Potency [2] | Potency [3] | Potency [4] | outcome [5] | Potency [6] | outcome [14]

COc1c2occc2cc2ccc(=O)oc12
active: Potency [7] 61.5 µM and 48.6 µM | Potency [12] 5.06 µM and 10 µM and 4.9 µM
inactive: Potency [2] | Potency [3] | Potency [4] | outcome [5] | Potency [6] | outcome [14]

O=C(O)c1cccnc1
inactive: outcome [1] | Potency [2] | Potency [3] | Potency [4] | outcome [5] | Potency [6] | outcome [14]

O=C(O)CCCCCCCC(=O)O
inactive: outcome [1] | Potency [2] | Potency [3] | Potency [4] | outcome [5] | Potency [6] | Potency [7] | Potency [11] | Potency [13] | outcome [14] | Potency [15]

O=C(O)/C=C\C(=O)O
25.2 µM (active) and inactive: Potency [11]
inactive: outcome [1] | Potency [2] | Potency [3] | Potency [4] | outcome [5] | Potency [6] | Potency [12] | Potency [13] | outcome [14] | Potency [15]

Nc1ccc(O)c(C(=O)O)c1
active: Potency [12] 62.7 µM and 63.3 µM
inactive: outcome [1] | Potency [2] | Potency [3] | outcome [5] | Potency [6] | Potency [7] | Potency [13] | outcome [14] | Potency [15]

O=S(=O)(O)NC1CCCCC1
inactive: Potency [2] | Potency [3] | Potency [4] | outcome [5] | Potency [6] | max activation [8] -1.36% | outcome [14]

CCC1(c2ccccc2)C(=O)NCNC1=O
inactive: Potency [2] | Potency [3] | Potency [4] | outcome [5] | Potency [6] | Potency [7] | Potency [11] | Potency [12] | Potency [13] | outcome [14] | Potency [15]
